From PubChem BioAssay (Tox21) come the findings set out here.

A short description of assay [1]: qHTS assay to identify aromatase inhibitors - cell viability counter screen (AID 743084).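 Also: cells stimulated with testosterone during compound exposure; nearly all actives have a fitted effect of over 55% in size.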 Also: potency is read from the fitted curve at half-maximal effect.
The target in assay [2] is Aryl hydrocarbon receptor (Homo sapiens) (UniProt P35869). In words: qHTS assay to identify small molecule that activate the aryl hydrocarbon receptor (AhR) signaling pathway (AID 743085). Also: nearly all actives have a fitted effect of over 15% in size. Also: potency is read from the fitted curve at half-maximal effect.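 As to activation: HG2L7.5c1 human HepG2 liver cells with stably integrated DRE-driven firefly reporter; series mostly up to about 70 µM.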 In outline: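 HepG2 cells stably carrying a 20-DRE firefly luciferase reporter (HG2L7.5c1) treated with compound for 24 hr at 37C. Luciferase read by ONE-Glo luminescence, with CellTiter-Fluor viability read first.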

Assay [3] can be described thus: qHTS assay to identify small molecule that activate the aryl hydrocarbon receptor (AhR) signaling pathway - cell viability counter screen (AID 743086). Also: nearly all actives have a fitted effect of over 45% in size. Also: potency is read from the fitted curve at half-maximal effect. In outline: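 HepG2-AhR-luc (HG2L7.5c1) cells, 4000/well, treated 24 h at 37 C with compound; viability measured as CellTiter-Fluor fluorescence after 30 min in the same wells as the luciferase read.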
Assay [4] is described as follows: qHTS assay for small molecule agonists of the antioxidant response element (ARE) signaling pathway (AID 743202; active = well fitted activation curve with a large enough effect in the signal ratio in the repeat runs, not every such curve was filed as active; the % refers to the signal ratio; also: potency is read from the fitted curve at half-maximal effect). The essentials:
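HepG2 ARE-bla cells; 16 h treatment at 37 C; FRET-based beta-lactamase fluorescence read after 2 h substrate incubation at room temperature.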

Assay [5] can be described thus: qHTS assay for small molecule agonists of the antioxidant response element (ARE) signaling pathway - cell viability counter screen (AID 743203; calls by dose curve; also: nearly all actives have a fitted effect of over 55% in size; also: potency is read from the fitted curve at half-maximal effect). In outline:
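Viability counter screen: stably transfected ARE-bla HepG2 line, 16 hrs compound exposure at 37C/5% CO2, ATP-based CellTiter-Glo luminescence measured in the reporter wells.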

Assay [6] is described as follows: qHTS assay for small molecule activators of the heat shock response signaling pathway (AID 743210; active = well fitted activation curve with a large enough effect in the signal ratio in the repeat runs, with a control signal flat, not every such curve was filed as active; the % refers to the signal ratio;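 also: HeLa cells with beta-lactamase reporter driven by heat shock elements; series mostly up to about 63 µM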). The essentials: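 Following overnight attachment, HSE-bla HeLa cells received test compounds for 5 h at 37 C; beta-lactamase activity was then detected via FRET substrate fluorescence.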
For assay [7], the target named is Peroxisome proliferator-activated receptor gamma (Homo sapiens) (UniProt P37231). In words: qHTS assay to identify small molecule agonists of the peroxisome proliferator-activated receptor gamma (PPARg) signaling pathway (AID 743094; active = well fitted activation curve with a large enough effect in the signal ratio in the repeat runs, not every such curve was filed as active; the % refers to the signal ratio). The essentials: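 Reporter activation was scored by fluorescence of cleaved LiveBLAzer B/G substrate (1 h, room temperature) in PPARg-bla HEK293H cells previously treated 17 h at 37C with DMSO-dissolved compounds.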

The nature of assay [8]: qHTS assay for small molecule activators of the heat shock response signaling pathway - cell viability counter screen (AID 743209). Also: nearly all actives have a fitted effect of over 50% in size. The essentials:
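Viability of HSE-bla HeLa cells is measured with CellTiter-Glo in the wells already used for the reporter read. Compound exposure lasts 5 h at 37 C, and luminescence is read after 30 min at room temperature.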

In assay [9] the target is Peroxisome proliferator-activated receptor gamma (Homo sapiens) (UniProt P37231). In words: qHTS assay to identify small molecule antagonists of the peroxisome proliferator-activated receptor gamma (PPARg) signaling pathway (AID 743191; calls by dose curve; also: nearly all actives have a fitted effect of over 30% in size; also: potency is read from the fitted curve at half-maximal effect). In outline:
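GeneBLAzer PPARg UAS-bla HEK293H cells, 5 h post-plating, exposed to compounds 17 h at 37C. LiveBLAzer B/G FRET substrate added for 1 h at room temperature; beta-lactamase reporter read by fluorescence intensity.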

The nature of assay [10]: qHTS assay to identify small molecule antagonists of the peroxisome proliferator-activated receptor gamma (PPARg) signaling pathway - cell viability counter screen (AID 743194). Also: nearly all actives have a fitted effect of over 55% in size. The essentials: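 Cytotoxicity counter screen in PPARg-bla HEK293H cells, same wells as reporter assay. Compounds plus 50 nM rosiglitazone (final) for 17 h at 37 C, then viability read by CellTiter-Glo luminescence.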

Where “and” joins values, the source holds several entries; their conditions need not be identical. Identical values can stand only once. Records with an inconclusive call do not appear. Some structures have more than one record in an assay (separate samples or runs), and their calls can disagree. Calls of active or inactive are those of the source. Unless noted, calls follow the shape of the dose curve; as a rule, active = well fitted curve in the direction sought with a large enough effect in the repeat runs; inconclusive = weak or mixed curves; inactive = no such curve, though single readings can be large; an effect the other way counts as inactive or inconclusive.

Sequence of Aryl hydrocarbon receptor (Homo sapiens) (P35869 whole entry, looked up): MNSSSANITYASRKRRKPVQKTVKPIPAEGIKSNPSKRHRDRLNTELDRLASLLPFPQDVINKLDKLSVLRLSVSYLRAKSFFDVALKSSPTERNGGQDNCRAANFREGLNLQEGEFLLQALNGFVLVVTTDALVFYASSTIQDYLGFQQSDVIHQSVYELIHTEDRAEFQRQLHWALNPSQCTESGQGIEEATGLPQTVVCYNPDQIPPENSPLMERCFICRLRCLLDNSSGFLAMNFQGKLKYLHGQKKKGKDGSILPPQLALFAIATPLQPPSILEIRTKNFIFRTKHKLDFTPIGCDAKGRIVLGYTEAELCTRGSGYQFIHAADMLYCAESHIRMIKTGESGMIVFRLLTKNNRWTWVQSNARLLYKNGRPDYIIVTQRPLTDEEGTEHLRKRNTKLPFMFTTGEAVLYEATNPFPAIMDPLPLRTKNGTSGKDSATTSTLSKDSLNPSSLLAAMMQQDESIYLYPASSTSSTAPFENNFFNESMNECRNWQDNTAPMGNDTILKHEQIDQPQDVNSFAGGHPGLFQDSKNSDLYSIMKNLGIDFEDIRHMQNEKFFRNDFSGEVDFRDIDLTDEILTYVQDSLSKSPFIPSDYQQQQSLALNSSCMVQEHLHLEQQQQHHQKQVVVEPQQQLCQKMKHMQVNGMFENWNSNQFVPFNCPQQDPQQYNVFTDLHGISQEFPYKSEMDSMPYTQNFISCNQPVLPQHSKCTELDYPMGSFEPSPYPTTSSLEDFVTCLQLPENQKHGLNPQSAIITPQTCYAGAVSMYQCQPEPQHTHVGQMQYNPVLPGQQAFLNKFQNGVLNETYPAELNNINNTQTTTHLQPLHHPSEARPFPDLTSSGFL
Sequence of Peroxisome proliferator-activated receptor gamma (Homo sapiens) (P37231 whole entry, looked up): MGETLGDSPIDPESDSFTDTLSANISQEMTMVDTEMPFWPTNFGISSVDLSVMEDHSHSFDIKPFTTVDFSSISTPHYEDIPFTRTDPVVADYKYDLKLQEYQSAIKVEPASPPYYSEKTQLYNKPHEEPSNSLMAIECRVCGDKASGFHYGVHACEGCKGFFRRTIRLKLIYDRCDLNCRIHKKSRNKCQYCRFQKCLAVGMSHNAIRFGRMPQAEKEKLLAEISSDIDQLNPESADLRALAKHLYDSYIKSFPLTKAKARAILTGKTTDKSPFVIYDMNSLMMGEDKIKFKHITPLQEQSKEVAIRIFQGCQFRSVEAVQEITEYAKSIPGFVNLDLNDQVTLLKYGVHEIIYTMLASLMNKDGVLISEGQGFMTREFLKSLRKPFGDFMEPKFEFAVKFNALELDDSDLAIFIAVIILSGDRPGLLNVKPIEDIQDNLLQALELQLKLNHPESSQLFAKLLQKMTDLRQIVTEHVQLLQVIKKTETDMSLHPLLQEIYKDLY

As to `OCCOCCOCCOCCO`, the Potency entry in assay [1], in assay [2], in [3], in assay [4] and in assay [5] was “inactive” each time. Besides, the call in assay [6] was inactive.

For `Cc1cc(Cc2ccc(N)c(C)c2)ccc1N`, the Potency result in assay [3], in assay [4] and in assay [5] was “inactive” in each case. Further, in [6], the call was inactive.

Take `Oc1ccc2ccccc2c1N=Nc1ccccc1`: the Potency in assay [1] is 30.6 µM (active) and 24.3 µM (active); in assay [2], 3.06 µM (active). Besides, the compound was called inactive in assay [7] and in assay [6]. Also, the Potency entry in [5] and in assay [8] was “inactive” in each case.

Consider `Cc1cc(O)cc(C)c1Cl`, for which the Potency result in [1], in assay [3], in assay [9], in assay [10], in assay [4] and in assay [5] was “inactive” throughout. For the same compound, the Potency entry in assay [8] was “inactive”. Also, the result in assay [7] and in assay [6] was inactive.

On to `Oc1ccc2ccccc2c1`, for which the Potency entry in assay [1], in assay [3], in [5] and in assay [8] was “inactive” in each case. Moreover, the Potency in assay [2] is 49.7 µM (active) and 27.3 µM (active); in assay [4] it was 35.2 µM (active) and 21.7 µM (active). The compound was classed as inactive in [6].

Turning to `Cc1cc(NS(=O)(=O)c2ccc(N)cc2)no1`, the Potency entry in assay [1], in assay [3], in assay [10], in [4], in assay [5] and in assay [8] was “inactive” throughout. Further, the outcome in assay [6] was inactive.

For the compound `CC(C)(C)C1CCC(O)CC1` (centres undefined), the Potency entry in assay [1], in assay [3], in assay [9], in assay [4], in assay [5] and in [8] was “inactive” throughout. Further, the call in assay [7] and in assay [6] was inactive.

Turning to `Oc1ccc(OCc2ccccc2)cc1`, the Potency result in [1], in assay [2], in [3], in [10], in assay [5] and in assay [8] was “inactive” each time. In addition, in assay [4], the Potency is 21.2 µM (active) and inactive. The result in [6] was inactive.

Take `NC(=O)NNc1ccccc1`: the Potency entry in assay [1], in assay [2], in [3], in assay [4], in assay [5] and in [8] was “inactive” in each case. For the same compound, the call in assay [6] was inactive.

For the compound `CS(=O)(=O)Nc1ccc([N+](=O)[O-])cc1Oc1ccccc1`, the Potency entry in [1], in assay [2], in [3], in assay [10] and in [5] was “inactive” throughout. Also, in assay [6], the compound was called inactive.

Turning to `O=c1c(-c2ccc(O)cc2)coc2cc(O)ccc12`, the Potency result in assay [1], in assay [3], in assay [10] and in [8] was “inactive” in each case. The result in [7] and in assay [6] was inactive.

As to `CC1=CC[C@H]2C[C@@H]1C2(C)C`, the Potency entry in assay [1], in assay [3], in [4] and in assay [5] was “inactive” each time. For the same compound, the compound was called inactive in assay [7] and in [6].

For the compound `CCCCCCCCCCC=CC1CC(=O)OC1=O` (centres undefined), the Potency entry in [3], in assay [10] and in assay [5] was “inactive” in each case. Moreover, the result in assay [6] was inactive.

Regarding `O=S(=O)(O)c1cc(S(=O)(=O)O)c2c(N=Nc3ccccc3)c(O)ccc2c1`, the Potency in [1] is 24.4 µM (active) and 27.3 µM (active); in assay [3], 21.8 µM (active) and 21.7 µM (active). Moreover, the Potency result in assay [2], in assay [10], in assay [4], in assay [5] and in [8] was “inactive” in each case. Besides, in assay [6], the result was inactive.

Take `C=C(C)C(=O)OCCCCCC`: the Potency result in assay [1], in assay [3], in assay [10], in assay [4] and in assay [5] was “inactive” in each case. In addition, the compound was classed as inactive in [7] and in [6].

Consider `S=c1nc[nH]c2nc[nH]c12`, for which the Potency result in assay [1], in assay [3] and in assay [8] was “inactive” each time. The Potency entry in assay [2] was “inactive and 23.7 µM (active)”; in assay [4], 4.74 µM (active) and 7.5 µM (active); in [5], 0.842 µM (active). For the same compound, in assay [6], the compound was classed as inactive.

Regarding `Oc1c(Cl)cc(Cl)c(Cl)c1Cl`, the Potency entry in assay [1], in [3], in [5] and in assay [8] was “inactive” throughout. Moreover, in [7], the result was inactive. For the same compound, the Potency in assay [9] was 17 µM (active).

`CN(CCOc1ccc(CC2SC(=O)NC2=O)cc1)c1ccccn1` (centres undefined): the Potency entry in assay [2], in [3], in assay [10], in assay [5] and in assay [8] was “inactive” throughout. In addition, in assay [4], the Potency is 21.6 µM (active) and inactive. Also, the call in assay [6] was inactive.

As to `O=C1N=C(O)CN1/N=C/c1ccc(-c2ccc([N+](=O)[O-])cc2)o1`, the Potency entry in [1], in assay [10], in assay [4] and in assay [5] was “inactive” throughout. For the same compound, in assay [3], the Potency entry was “inactive and 48.6 µM (active)”. For the same compound, in assay [6], the call was inactive.

Regarding `CCCCCCCCCCCCN`, the Potency result in assay [2], in assay [3] and in assay [4] was “inactive” in each case. Also, the outcome in assay [7] was inactive. Besides, the Potency result in assay [5] was “inactive and 24.3 µM (active)”.

Consider `CCCCNC(N)=O`, for which the Potency entry in assay [1], in assay [3], in assay [9], in assay [10], in assay [4] and in [5] was “inactive” throughout. Further, the outcome in assay [7] and in assay [6] was inactive.

In the case of `O=C(O)c1ccc([N+](=O)[O-])cc1`, the Potency entry in [1], in assay [2], in [3], in assay [10], in assay [4] and in assay [5] was “inactive” throughout. Moreover, the Potency result in [8] was “inactive”. For the same compound, the compound was classed as inactive in assay [6].

On to `CCCCCCCCCC(=O)O`, for which the Potency entry in [1], in [3], in assay [10], in assay [4], in [5] and in assay [8] was “inactive” throughout. Besides, the Potency in assay [9] is 30.9 µM (active). The outcome in assay [6] was inactive.
